The source of these data is PubChem BioAssay AID2275 (Broad Institute, 2010).

The structures appear in SMILES notation. Among all 30,000 compounds or so, about 190 (0.63%) were called active. What follows is part of a selection rich in actives, with near analogues and random picks from the rest. Values without a mark were called inactive. Cut-off read from the data, not from the text of the source: active = viability loss activity score above about 50%; inconclusive = no clear call, values can overlap the other calls; inactive = below about 35%.

The nature of the test: cytotoxicity in HRASV12-transformed BJ fibroblasts – cell-based, luminescence, CellTiterGlo ATP, primary screen (AID 2275).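 Note: higher score means fewer live cells and less ATP luminescence.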 To be noted: BJeLR fibroblasts viability, 48 h, active compounds read high, HRASV12, hTERT and SV40 LT/ST transformed, concentration not given here.
Regarding `CN1/C(=C/C(=S)C(C)(C)C)Sc2ccccc21`, the viability loss activity score is 0.712%.
Next, `Cc1ccc(N2C(=O)c3oc4cc(C)c(C)cc4c(=O)c3C2c2ccc(O)cc2)nc1` (configuration not stated): -1.21%.
Then `O=S(=O)(Nc1ccccc1C(F)(F)F)c1ccc2c(c1)CCO2`, with 2.04%; and `Cc1ccccc1NCC(=O)NN`, with -2.54%.
Then `Cc1nnn(C23CC4CC(CC(CC(=O)Nc5ccc(Cl)cc5)(C4)C2)C3)n1`, with -2.2%.
`CCOC(=O)CCN1N=C(c2ccc(CC)cc2)CCC1=O`: the viability loss activity score is -3.96%.
Next, `O=C(Nc1ccccc1C(=O)O)c1ccc(CN2CCOCC2)cc1`: 8.6%; `C[C@@H]1CN([C@H](C)CO)C(=O)c2cc(NS(=O)(=O)c3cccs3)ccc2O[C@@H]1CN(C)Cc1ccc(C(F)(F)F)cc1`: 0.614%; `CCOC(=O)c1cc(-c2ccc(C)cc2)n(CC(=O)NCC2CCCO2)c1C` (configuration not stated): -1.7%.
Regarding `O=C(Nc1cccc(-c2nc3ccccc3o2)c1)c1cccc(OCc2ccccc2)c1`, the viability loss activity score was 10.7%.
Then `CCCN(CCC)Cc1c(O)ccc2c(=O)c(-c3ccccc3)coc12`, with 3.33%.
Then `COc1ccc2c(c1)-c1c(ssc1=S)C(C)(C)N2C(C)=O`, with 12.8%; and `CCCCS(=O)CSc1nc(-c2ccc(OC)cc2)cc(-c2ccccc2)c1C#N` (configuration not stated), with -8.8%.
Then `C[C@@H]1CN([C@H](C)CO)C(=O)c2cc(NS(=O)(=O)c3cccs3)ccc2O[C@H]1CN(C)Cc1ccncc1`, with 1.52%; and `COCC(=O)NCc1nn(-c2ccccc2)nc1C`, with 1.49%.
With `Cc1ccc(-n2cc(-c3ccccc3)c3c(NN4CCOCC4)ncnc32)cc1Cl`, the viability loss activity score was 0.765%.
Turning to `CCOc1cc(CNc2ccc(OC)cc2)ccc1OCC(=O)NC(C)(C)C`, the viability loss activity score was -0.358%.
Next, `O=C(c1ccccc1)c1cnn(-c2ccc(Cl)cc2)n1`: 14.6%; `Cc1ccc2oc(=O)c3cc(C(=O)NC4CCCC4)sc3c2c1`: 4.55%.
Then `Cc1cc(Nc2ccc(Cl)cc2)c2ccccc2n1`, with 12.6%.
In the case of `O=C(NCCCN1CCCC1)c1cc(-c2ccncc2)nc2ccccc12`, the viability loss activity score was 3.5%.
Then `CCOC(=O)c1c(C)n(C)c2ccccc12`, with 1.79%; and `CCOC(=O)C1C=C2C(=O)N3C=CC=CC3N=C2N(C(C)C)C1=NC(C)=O` (configuration not stated), with -1.61%; and `Cc1ccc(CNC(=O)CCC(=O)Nc2ccc3nc(N4CCCCC4)cc(C)c3c2)cc1`, with 0.494%.
Take `CC1(C)CC[C@]2(C(=O)O)CC[C@]3(C)C(=CCC4[C@@]5(C)CC[C@H](OC6O[C@H](CO)[C@@H](O)[C@H](O[C@@H]7O[C@H](CO)[C@@H](O)[C@H](O)[C@H]7O)[C@H]6O)C(C)(C)C5CC[C@]43C)[C@@H]2C1` (some centres not stated): the viability loss activity score was 17.9%.
Then `C/C=C(/C)C(=O)O[C@H]1CC(C)(C)C[C@H]2C3=CCC4[C@@]5(C)CC[C@H](O[C@@H]6O[C@H](C(=O)O)[C@@H](O[C@@H]7O[C@H](CO)[C@H](O)[C@H](O)[C@H]7O[C@@H]7O[C@H](CO)[C@@H](O)[C@H](O)[C@H]7O)[C@H](O)[C@H]6O[C@@H]6O[C@@H](C)[C@H](O)[C@@H](O)[C@H]6O)C(C)(C)C5CC[C@@]4(C)[C@]3(C)[C@@H](O)[C@@H](O)[C@@]12CO` (some centres not stated), with 104% (active); and `C=CC1(C)C=C2CCC3C(C)(C)C(O[C@@H]4O[C@@H](CO)[C@H](O)[C@H]4O)CCC3(C)C2CC1O[C@@H]1O[C@H](C)[C@@H](OC)[C@H](O)[C@H]1O` (some centres not stated), with -5.62%; and `C/C=C(/C)C(=O)O[C@H]1CC(C)(C)C[C@H]2C3=CCC4[C@@]5(C)CC[C@H](O[C@@H]6O[C@H](C(=O)O)[C@@H](O[C@@H]7O[C@H](CO)[C@H](O)[C@H](O)[C@H]7O[C@@H]7O[C@H](CO)[C@@H](O)[C@H](O)[C@H]7O)[C@H](O)[C@H]6O[C@@H]6O[C@@H](C)[C@H](O)[C@@H](O)[C@H]6O)C(C)(C)C5CC[C@@]4(C)[C@]3(C)[C@@H](OC(C)=O)[C@@H](O)[C@@]12COC(C)=O` (some centres not stated), with 72.5% (active).
On to `CCC(NCC(O)Cn1c2ccccc2c2ccccc21)C(=O)O` (configuration not stated), for which the viability loss activity score is -1.06%.
Then `CC(C)NC(=O)N(C)C[C@H]1Oc2ccc(NC(=O)CCCCCC(=O)Nc3ccccc3N)cc2C(=O)N([C@@H](C)CO)C[C@@H]1C`, with -2.79%; and `CCc1ccc(NC(=O)NC(C)(C)C)cc1`, with -4.47%; and `C=CCn1c(SCc2ccc(C(=O)O)cc2)nnc1-c1cccc(OC)c1`, with -6.6%.
Then `C[C@@H]1CN([C@@H](C)CO)C(=O)c2cccc(NC(=O)Nc3ccc(C(F)(F)F)cc3)c2O[C@@H]1CN(C)S(=O)(=O)c1ccc(F)cc1`, with -0.826%; and `CCN(/C=C1\SC(=S)N(c2ccc(OC)cc2)C1=O)CC`, with -2.34%.
For `Cc1ccc(S(=O)(=O)Nc2ccc3c(c2)C(=O)N([C@@H](C)CO)C[C@@H](C)[C@@H](CN(C)S(=O)(=O)c2ccc(C)cc2)O3)cc1`, the viability loss activity score was 3.23%.
Then `CC(C)(C)C(=O)CSc1nc2ccccc2c(=O)n1CC1CC1`, with -4.35%; and `COc1cc(OC)c(N(C)C(=O)c2ccc3c(=O)n4c(nc3c2)CCCCC4)cc1Cl`, with 4.36%.
